Data reported in PubChem BioAssay (NCI).
Compounds without any hit were thinned out: in the full panel of roughly 83,000, 20% have a hit.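 How to read the values: 0–100, growth inhibition (40 = 60% inhibited); 0, no net growth; -100 to 0, cell death (-40 = 40% of starting cells died; -100 = all dead).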 Values without a mark were called inactive. Calls of active or inactive are those of the source. The calls were made as follows: active = growth percent below 10; inactive = the rest.

Legend:
Assay in all cases: NCI-60 one-dose screen, 48 h (100 = growth as untreated, 0 = no growth, -100 = all killed)
HCT-15 colon = conditions: 10 µM unless noted
HT29 colon = conditions: 10 µM unless noted
SNB-75 CNS = conditions: 10 µM unless noted
SNB-19 CNS = conditions: 10 µM unless noted
U251 CNS = conditions: 10 µM unless noted
PC-3 prostate = conditions: 10 µM unless noted
SK-MEL-5 melanoma = conditions: 10 µM unless noted
UACC-62 melanoma = conditions: 10 µM unless noted
SK-MEL-28 melanoma = conditions: 10 µM unless noted
SK-MEL-2 melanoma = conditions: 10 µM unless noted
EKVX NSCLC = conditions: 10 µM unless noted
SN12C renal = conditions: 10 µM unless noted
UO-31 renal = conditions: 10 µM unless noted
TK-10 renal = conditions: 10 µM unless noted
ACHN renal = conditions: 10 µM unless noted
CAKI-1 renal = conditions: 10 µM unless noted
A498 renal = conditions: 10 µM unless noted
CCRF-CEM leukemia = conditions: 10 µM unless noted
LOX IMVI melanoma = conditions: 10 µM
MOLT-4 leukemia = conditions: 10 µM unless noted

SMILES	growth (HCT-15 colon)	growth (HT29 colon)	growth (SNB-75 CNS)	growth (SNB-19 CNS)	growth (U251 CNS)	growth (PC-3 prostate)	growth (SK-MEL-5 melanoma)	growth (UACC-62 melanoma)	growth (SK-MEL-28 melanoma)	growth (SK-MEL-2 melanoma)	growth (EKVX NSCLC)	growth (SN12C renal)	growth (UO-31 renal)	growth (TK-10 renal)	growth (ACHN renal)	growth (CAKI-1 renal)	growth (A498 renal)	growth (CCRF-CEM leukemia)	growth (LOX IMVI melanoma)	growth (MOLT-4 leukemia)
COc1ccc(C(=O)/C=C/c2ccc(Oc3nc(Nc4ccc(F)cc4)nc(N(C)C)n3)c(OC)c2)cc1	33.8%	59%	66.4%	63.4%	11.4%	50.5%	32.9%	41%	76.7%	-8.47% (active)	75.6%	32.2%	42.9%	95.7%	36.9%	49%	78.3%	19.2%	–	–
O=C(NNc1ccccc1)n1c(=O)c2ccccc2c(=O)n1-c1ccccc1	91.4%	98.8%	80.3%	94.6%	94.1%	92.6%	101%	91.2%	104%	117%	91.3%	85.9%	81.5%	95%	93.7%	77.2%	101%	99.5%	–	–
C#C[C@]1(O)CC[C@H]2[C@@H]3CC=C4c5sc(-c6ccc([N+](=O)[O-])cc6)nc5CC[C@]4(C)[C@H]3CC[C@@]21C	-41.4% (active)	-80.4% (active)	93.7%	34.5%	0.123% (active)	1.72% (active)	23%	10.6%	-44.8% (active)	-42.8% (active)	-61.6% (active)	57%	-44.8% (active)	–	3.11% (active)	23.1%	6.18% (active)	9.17% (active)	-59.9% (active)	10%
CC1=C(C(=O)c2ccccc2)C(c2cccc3ccccc23)n2c(nc3ccccc32)N1 (configuration not stated)	70.3%	50.5%	60.3%	66.1%	17%	53.2%	62.1%	37.5%	84.1%	106%	58.4%	75.3%	81.8%	83.8%	88.5%	55.7%	153%	55.9%	–	–
C#CCOc1cc(N(CC)CC)ccc1C(C(=O)NC(C)(C)C)N(C(=O)C1CCc2cc(F)ccc2O1)c1ccccc1F (configuration not stated)	29.8%	45.3%	39.7%	35.1%	17.5%	13.5%	17.3%	30.9%	63.9%	-39.4% (active)	44.5%	43.7%	23.3%	45%	18.7%	22.4%	33.3%	31.8%	-61.6% (active)	5.25% (active)
COc1ccc2c(c1)c(-c1cc(N)n3nc(-c4cn(C)c5ccccc45)cc3n1)cn2C	-80.1% (active)	-64.6% (active)	-66.3% (active)	4.07% (active)	-80% (active)	-20.5% (active)	-58.3% (active)	-58.4% (active)	-92.2% (active)	-92.4% (active)	-63.1% (active)	-59.6% (active)	–	-79% (active)	-98.7% (active)	-77.4% (active)	-20.3% (active)	-24.3% (active)	-87.1% (active)	0.804% (active)
COc1ccc(/C=C2\C(=O)Nc3ccc(Cl)cc32)cc1OCc1ccccn1	59.9%	76.5%	38.1%	42.4%	-5.73% (active)	38.3%	52.4%	20.7%	68%	96.2%	23.8%	44.3%	5.88% (active)	63.6%	12.2%	24.3%	120%	50.8%	–	45.7%
COc1ccc(NC(=O)c2sc3nc(C(C)C)ccc3c2N)cc1	69.5%	73.6%	104%	91.4%	84.6%	71.7%	44.6%	85.6%	94%	97.5%	43.2%	74.1%	72.5%	93.1%	81.2%	80.7%	84.4%	54.6%	–	–
O=C(COc1ccc(NC(=O)Nc2ccc(Cl)c(Cl)c2)cc1)N=Nc1c(O)[nH]c2ccc(Cl)cc12	30.6%	-30.1% (active)	-37.6% (active)	-13.8% (active)	-84.5% (active)	-2.39% (active)	-83.8% (active)	-33.1% (active)	-81.4% (active)	-64.9% (active)	7.69% (active)	-30.4% (active)	56.8%	1.73% (active)	20.9%	-5.97% (active)	-32.4% (active)	8.9% (active)	–	-1.42% (active)
O=C1NC(=O)/C(=C/c2ccccc2OCc2cc3ccccc3nc2Cl)S1	84%	108%	46.9%	39.2%	58%	112%	67.6%	52%	102%	88.6%	88%	81.4%	71.9%	97.7%	86.2%	82.3%	122%	53.9%	–	–
COCOc1cc2oc(C(=O)N[C@@H](Cc3ccccc3)C(O)C(=O)NCc3ccccc3)c(C)c(=O)c2cc1OCOC (some centres not stated)	94.4%	77.5%	21.7%	47.3%	41.3%	101%	49.9%	63.6%	70.9%	79.7%	107%	51.9%	87.1%	63.2%	66.9%	84.7%	-35.2% (active)	104%	–	–
C#CCOc1cc(N(CC)CC)ccc1C(C(=O)NC(C)(C)C)N(C(=O)C1CCc2cc(F)ccc2O1)c1ccc(F)c(Cl)c1 (configuration not stated)	51.1%	79%	59%	60.5%	45.1%	25.7%	61.1%	45.8%	75.5%	-6.45% (active)	54.4%	55.8%	47.2%	85.2%	–	–	73%	52.8%	52.9%	21.2%
Cc1ccc(S(=O)(=O)c2nc(S(=O)(=O)c3ccc(C)cc3)c(Cl)s2)cc1	-87.6% (active)	-77.5% (active)	108%	81.4%	-38.5% (active)	18%	76.4%	39.7%	29.4%	42.5%	0.151% (active)	-20.5% (active)	-6.4% (active)	-50.4% (active)	–	-75.8% (active)	122%	5.23% (active)	-93% (active)	16.6%
O=C(N/N=C/c1ccc(-c2ccc(O)cc2)s1)c1[nH]c2ccc(Br)cc2c1-c1ccccc1	6.81% (active)	-71.4% (active)	-12.7% (active)	20.2%	25.7%	7.47% (active)	5.31% (active)	-13.1% (active)	1.23% (active)	-4.17% (active)	12.3%	4.89% (active)	15.2%	22.2%	-2.55% (active)	37.2%	-8.65% (active)	-8.51% (active)	–	-13.3% (active)
O=C(N=Nc1c(O)[nH]c2ccc([N+](=O)[O-])cc12)c1ccc2nc(-c3ccccc3)[nH]c2c1	105%	110%	95.7%	43.6%	34.8%	53.3%	97.7%	75.5%	60.8%	77%	97.5%	49.5%	84.4%	140%	101%	91.7%	122%	32.7%	–	–
Cc1ccc(-c2nc(Nc3ccccc3S(N)(=O)=O)c3ccccc3n2)cc1	40.1%	95%	91%	89%	57.5%	64.4%	87%	70.7%	107%	102%	74.1%	51.8%	50.4%	151%	–	78%	118%	76.1%	9.36% (active)	78.5%
